The experiment in a line: NCI Yeast Anticancer Drug Screen. Data for the rad18 strain (AID 177). The settings on record: S. cerevisiae rad18 mutant growth inhibition, active compounds read high. How it is done: Growth inhibition of yeast strains with defined genetic alterations is measured as a screen for potential anti-cancer activity. Selected strains with alterations in DNA damage repair or cell cycle control were exposed to compounds and growth inhibition was measured relative to vehicle treated controls. The strain used in this assay is rad18

Molecules are shown by their SMILES. The panel holds about 79,000 compounds, 15% with a hit somewhere; the sample as a whole holds those more often. A number with no mark means an inactive call. Active and inactive are the calls of the source. Rule as the data show it: active = growth inhibition above about 70%; inactive = the rest.

`Cc1ccc(SSc2ccc(C)cc2[N+](=O)[O-])c([N+](=O)[O-])c1`: the growth inhibition runs as follows: (at 1.2 µM) -18%; (at 3.7 µM) -14%; (at 11.0 µM) 19%; (at 33.0 µM) 53%; (at 100.0 µM) 83% (active).

Regarding `OC1C#CCSCC#C/C=C\1` (stereo not given), the growth inhibition reads like this: (at 1.2 µM) -27%; (at 3.7 µM) -21%; (at 11.0 µM) 4%; (at 33.0 µM) 49%; (at 100.0 µM) 92% (active).

In the case of `O=C(CCCN1CCC2(CC1)OC(=O)N(c1ccccc1)C2=O)c1ccccc1`, the growth inhibition by setting is: (at 1.2 µM) 63%; (at 3.7 µM) 70% (active); (at 11.0 µM) 78% (active); (at 33.0 µM) 80% (active); (at 100.0 µM) 77% (active).

In the case of `O=Cn1c2ccccc2c2ccccc21`, the growth inhibition was -41% (at 1.2 µM); -32% (at 3.7 µM); -26% (at 11.0 µM); -21% (at 33.0 µM); 65% (at 100.0 µM).

`COC1=C(N=[N+]=[N-])C(=O)c2ncccc2C1=O`: the growth inhibition reads like this: (at 1.2 µM) 60%; (at 3.7 µM) 89% (active); (at 11.0 µM) 94% (active); (at 33.0 µM) 96% (active); (at 100.0 µM) 96% (active).

On to `CNC(=O)OCc1c(COC(=O)NC)c(C)n(-c2ccc(Cl)c(Cl)c2)c1C`, for which the growth inhibition was -32% (at 1.2 µM); -33% (at 3.7 µM); 1% (at 11.0 µM); 97% (active) (at 33.0 µM); 98% (active) (at 100.0 µM).

With `COC(=O)C1(N2CCOCC2)CCC([C@@H](c2ccccc2)C(C)[N+](=O)[O-])C1` (stereo not given in full), the growth inhibition (at 1.2 µM) is 1%; the growth inhibition (at 3.7 µM) was 2%; the growth inhibition (at 11.0 µM) was 6%; the growth inhibition (at 33.0 µM) is 14%; the growth inhibition (at 100.0 µM) is 82% (active).

Take `O=Cc1ccccc1B(O)O`: the growth inhibition was 1% (at 1.2 µM); 34% (at 3.7 µM); 94% (active) (at 11.0 µM); 98% (active) (at 33.0 µM); 99% (active) (at 100.0 µM).

The values above are taken from PubChem BioAssay (NCI).
